Assay results published in PubChem BioAssay (NCI).
The panel holds about 79,000 compounds, 15% with a hit somewhere; the sample as a whole holds those more often. Rule as the data show it: active = growth inhibition above about 70%; inactive = the rest.

Columns and labels:
[1] = NCI Yeast Anticancer Drug Screen. Data for the rad50 strain (AID 155);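 also: 0% = growth of vehicle-only cultures of the same strain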; conditions: S. cerevisiae rad50 strain growth inhibition; at 50.0 µM; stronger effect = higher value
In short: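 Compounds were tested on a yeast strain with an engineered DNA damage repair alteration; the reported value is growth inhibition normalised to vehicle treatment.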

[2] = NCI Yeast Anticancer Drug Screen. Data for the mec2-1 strain (AID 157); conditions: S. cerevisiae mec2-1 strain, at 50.0 µM, stronger effect = higher value
In short: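 Cells of the genetically defined mec2-1 yeast strain are incubated with test compound. Inhibition of growth is calculated against vehicle-treated controls.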

[3] = NCI Yeast Anticancer Drug Screen. Data for the sgs1 mgt1 strain (AID 161);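 also: 0% = growth of cultures given vehicle only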; conditions: S. cerevisiae sgs1 mgt1 strain, at 50.0 µM, stronger effect = higher value
In short: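 Test agents were incubated with a DNA-repair-mutant yeast strain. Growth was then read and compared against vehicle-treated controls.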

[4] = NCI Yeast Anticancer Drug Screen. Data for the cln2 rad14 strain (AID 165);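 also: 0% = growth equal to vehicle treated cultures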; conditions: S. cerevisiae cln2 rad14 strain, at 50.0 µM, stronger effect = higher value
In short: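 The screen exposed genetically defined yeast (cln2 rad14) to test compounds and scored growth inhibition relative to vehicle-treated controls.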

[5] = NCI Yeast Anticancer Drug Screen. Data for the bub3 strain (AID 167); conditions: S. cerevisiae bub3 mutant strain, at 50.0 µM, stronger effect = higher value
In short: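 Growth of a checkpoint-deficient yeast mutant is measured after compound exposure. Values represent inhibition relative to vehicle.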

[6] = NCI Yeast Anticancer Drug Screen. Data for the mlh1 rad18 strain (AID 175); conditions: S. cerevisiae mlh1 rad18 strain growth inhibition; at 50.0 µM; stronger effect = higher value
In short: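 Compound-treated yeast growth, normalised to vehicle controls. Strain bears defined DNA repair mutations.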

Measured: growth inhibition

COc1cccc(/C=N\N=C\c2cccc(OC)c2O)c1O
inactive: [1] 2.65% | [2] 2.7% | [3] -11.4% | [4] -7.05% | [5] 26.6% | [6] 33.9%

O=c1c(C(=Nc2ccccc2)c2ccccc2)c[nH]n1-c1ccccc1
inactive: [1] -10.5% | [2] 6.9% | [3] -6% | [4] 17.6% | [5] -15.6% | [6] -12.1%

c1ccc(CC2CO2)cc1 (centres undefined)
inactive: [1] -2.7% | [2] -17.8% | [3] -1.4% | [4] -15.2% | [5] -0.2% | [6] -7.9%

Nc1cccc2c(=O)[nH][nH]c(=O)c12
inactive: [1] 16.6% | [2] -3.1% | [3] 23.9% | [4] 9.95% | [5] 14.8% | [6] 22.1%

O=c1cc(C(O)C(O)C(O)C(O)CO)[nH]c(=O)[nH]1 (centres undefined)
inactive: [1] 2.4% | [2] 7.1% | [3] 9% | [4] 24.9% | [5] -5.05% | [6] -4.6%

Cc1cc(N2CCCCC2)nc2ccc(Cc3ccc4nc(N5CCCCC5)cc(C)c4c3)cc12
inactive: [1] 48.7% | [2] -7.05% | [3] -27.9% | [4] -16.4% | [5] -47.4% | [6] 27.5%

Cc1ccc(N=Nc2c(N)nc(N)[nH]c2=O)c(C)c1
inactive: [1] 14.9% | [2] -4.8% | [3] -11.9% | [4] 9.6% | [5] 15.7% | [6] 19.8%

Cc1nc(=O)n2c(c1C(=O)Nc1ccc(Cl)cc1)NCC2
inactive: [1] 3.75% | [2] -3.35% | [3] 0.1% | [4] -37.9% | [5] 2.35% | [6] 14.8%

CC1(CCl)C(=O)C=Cc2ccccc21 (centres undefined)
inactive: [1] 6.45% | [2] 0.7% | [3] -5.1% | [4] -6.8% | [5] 5.3% | [6] -3.45%

CC(N)CCCO (centres undefined)
inactive: [1] -5.15% | [2] -5.5% | [3] 0.75% | [4] 10.3% | [5] -2.05% | [6] -2.05%

O=S(=O)(O)c1ccc(N=Nc2c(O)cc(O)cc2O)cc1
inactive: [1] -21.9% | [2] -6.8% | [3] -6.95% | [4] 17.2% | [5] 31.8% | [6] -18.4%

Cc1ccc(C(=O)/C=C\c2ccc(Cl)c(Cl)c2)cc1
inactive: [1] -14.9% | [2] -5.8% | [3] 23.3% | [4] -5.5% | [5] 35.7% | [6] 5.6%

O=c1[nH]cnc2c(C3OC(CO)C(O)C3O)[nH]nc12 (centres undefined)
inactive: [1] -5.2% | [2] -34.7% | [3] -15.8% | [4] 3.3% | [5] -16.8% | [6] -0.45%

OCc1sccc1-n1cccc1
inactive: [1] -19.4% | [2] -47.5% | [3] -16.6% | [4] 5.75% | [5] -48.5% | [6] -28.6%

COc1ccccc1C(O)C(C)(C)C (centres undefined)
inactive: [1] 50.9% | [2] 2.45% | [3] 7.5% | [4] 8.9% | [5] 8.4% | [6] 28.9%

OC(Cc1cccnc1)(c1ccccc1)c1cccc2ccccc12 (centres undefined)
inactive: [1] 12.3% | [2] 13.8% | [3] -2.3% | [4] 7.45% | [5] 10.5% | [6] 13.9%

CC(=O)NNc1nc(C)c(C(/C=C/c2ccc([N+](=O)[O-])cc2)=N/NC(N)=O)s1
inactive: [1] 23.6% | [2] -12.7% | [3] 24.2% | [4] 16.6% | [5] 8.75% | [6] 10.3%

COc1ccc(SSc2ccc(OC)cc2)cc1
inactive: [1] 25.9% | [2] -1.1% | [3] 12.2% | [4] 1.95% | [5] 6.2% | [6] 18.8%

O=C(O)CC(C(=O)O)c1ccccc1[N+](=O)[O-] (centres undefined)
inactive: [1] -26.9% | [2] -3.8% | [3] -24.2% | [4] -32.5% | [5] -1.1% | [6] -7.8%

CCOC(=O)NNC(N)=O
inactive: [1] -2.8% | [2] -19.2% | [3] -18% | [4] -22.1% | [5] 1.8% | [6] -10.5%

CC1CCC2C(C(=O)O[C@H]3C4CCO[C@@H](OC5OC(CO)C(O)C(O)C5O)C4[C@@]4(CO)O[C@@H]34)=CO[C@@H](OC3OC(CO)C(O)C(O)C3O)C12 (some centres undefined)
inactive: [1] 16.4% | [2] -9.6% | [3] 5.9% | [4] 22.2% | [5] 22.6% | [6] 19.6%

COc1cc(CN2CCCCC2)cc2cc(C(=O)O)c(=O)oc12
inactive: [1] 8.75% | [2] 7.55% | [3] -34.9% | [4] -1.15% | [5] -15.3% | [6] -11.9%

C/C(=N\NS(=O)(=O)c1ccccc1)c1ccc(Cl)c(Cl)c1
inactive: [1] -19.3% | [2] -10% | [3] -18.9% | [4] 2.25% | [5] 10.5% | [6] -38.5%

CC(C)(C)C(=O)CC(=O)C(F)(F)C(F)(F)C(F)(F)F.CC(C)(C)C(=O)CC(=O)C(F)(F)C(F)(F)C(F)(F)F.CC(C)(C)C(=O)CC(=O)C(F)(F)C(F)(F)C(F)(F)F.[Eu]
inactive: [1] 9.65% | [2] 39.4% | [3] 21.2% | [4] 39.5% | [5] 39.8% | [6] -1.2%

CCCOC(=O)C(=O)OCCC
inactive: [1] 2.15% | [2] 21.6% | [3] -23.8% | [4] -6% | [5] -11.3% | [6] -9.2%

Cc1ccc2c(c1)NC(c1ccc(C(=O)O)cc1)c1cccn1-2 (centres undefined)
inactive: [1] 29.7% | [2] 8.95% | [3] 0.45% | [4] 7.7% | [5] 19.3% | [6] 23.2%

CCCCN(CC)C(=O)C(=O)Cc1nc2ccc(C(=O)c3ccccc3)cc2[nH]c1=O
inactive: [1] 17.3% | [2] 2.45% | [3] -4.2% | [4] 17% | [5] 4.2% | [6] 2.4%

CCOCC(Cl)C(OCC)OCC (centres undefined)
inactive: [1] 0.45% | [2] 6.5% | [3] -5.4% | [4] -20.1% | [5] 2.85% | [6] -1.1%

CC(=O)OC1CCC(OC(C)=O)[C@H]2[C@@H]1[C@@H]1S[C@H]2c2ccccc21 (some centres undefined)
inactive: [1] 1% | [2] -1.55% | [3] -0.45% | [4] 11.1% | [5] 12.2% | [6] -1.15%

CCCCCCOC(=O)/C=C1/OC(=O)c2ccccc21
inactive: [1] -12.2% | [2] -15.5% | [3] 2.15% | [4] -60.5% | [5] 11.4% | [6] -16.4%

CC1COC(C)(C)O1 (centres undefined)
inactive: [1] 19.3% | [2] -31.6% | [3] 16.4% | [4] 0.65% | [5] 8% | [6] 11.2%

Cc1ccc(S(=O)(=O)OC(c2ccc(Cl)cc2Cl)C2OC(=O)c3ccccc32)cc1 (centres undefined)
inactive: [1] 23.3% | [2] -12.4% | [3] 16.9% | [4] 24.7% | [5] 15% | [6] 21.4%

COC(=O)/N=c1\cc(N2CC=CCC2)nc(N)n1O
inactive: [1] -5.85% | [2] -10.7% | [3] -21.2% | [4] 18.9% | [5] -10.8% | [6] 5.4%

O=C(Nc1ccc(Cl)cc1)c1cc2c(cc1Cl)Sc1nccn1S2(=O)=O
inactive: [1] -4.85% | [2] -11.7% | [3] -1.65% | [4] -25.4% | [5] 2.35% | [6] 16.9%

Cc1cc(Br)cc2c1NC(=O)C(C)C2C (centres undefined)
inactive: [1] -2.95% | [2] 12.7% | [3] -24.6% | [4] -8.95% | [5] -3.35% | [6] 1.1%

Cc1cn(C2OC(CO)C(O)C(O)C2O)c(=O)[nH]c1=O (centres undefined)
inactive: [1] -1.4% | [2] 5.65% | [3] -5.45% | [4] -3.2% | [5] 15.2% | [6] 0.9%

S=C(SCc1c(Cl)cccc1Cl)N1CCSCC1
inactive: [1] -13.9% | [2] -14.2% | [3] 23.1% | [4] -6.85% | [5] 53% | [6] 0.6%

CCCCCCCCNC=O
inactive: [1] 26.1% | [2] 11.1% | [3] 9.45% | [4] 1.1% | [5] 13.1% | [6] 20.8%

COc1ccc2oc(=O)c(CC=C(C)C)c(O)c2c1C
inactive: [1] 23.8% | [2] 13.9% | [3] -1.65% | [4] -10.9% | [5] -25.2% | [6] -51%
